Assays:
Settings in all cases: concentration: 1 μM, replicates: in singlicate; n = 1
STK36 = tested on: STK36
STK39 = tested on: STK39
SYK = tested on: SYK
SgK110 = tested on: SgK110
TAK1 = tested on: T1, TAK1
T1 construct: gene MAP3K7

TAOK1 = tested on: TAOK1
TAOK2 = tested on: TAOK2
TAOK3 = tested on: TAOK3
TBK1 = tested on: TBK1
TEC = tested on: TEC
TESK1 = tested on: TESK1
TGFBR1 = tested on: TGFBR1
TGFBR2 = tested on: TGFBR2
TIE1 = tested on: TIE1
TIE2 = tested on: T2, TIE2
T2 construct: gene TEK

TLK1 = tested on: TLK1
TLK2 = tested on: TLK2
TNIK = tested on: TNIK
TNK1 = tested on: TNK1
TNK2 = tested on: TNK2
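Further: KINOMEscan kinase panel screen.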

Structure (SMILES) | %Inh (STK36) | %Inh (STK39) | %Inh (SYK) | %Inh (SgK110) | %Inh (TAK1) | %Inh (TAOK1) | %Inh (TAOK2) | %Inh (TAOK3) | %Inh (TBK1) | %Inh (TEC) | %Inh (TESK1) | %Inh (TGFBR1) | %Inh (TGFBR2) | %Inh (TIE1) | %Inh (TIE2) | %Inh (TLK1) | %Inh (TLK2) | %Inh (TNIK) | %Inh (TNK1) | %Inh (TNK2)
COc1cccc2c(-c3ccncc3)c(-c3ccc(F)cc3)nn12 [GW468513] | 54% | 14% | 0% | 0% | 0% | 0% | 0% | 0% | 2% | 4% | 0% | 65% | 47% | 33% | 0% | 0% | 0% | 69% | 0% | 14%
Cn1cc(-c2ccc3c(c2)CCN3C(=O)Cc2cc(F)cc(C(F)(F)F)c2)c2c(N)ncnc21 [GSK2635225] | 19% | 0% | 27% | 0% | 39% | 0% | 0% | 0% | 21% | 0% | 26% | 0% | 0% | 87% | 52% | 17% | 5% | 20% | 10% | 2%
Cl.Cl.NCC(NC(=O)c1cc(-c2cccnc2)c(-c2ccnc3[nH]ccc23)s1)c1ccccc1 (stereo not drawn) [GSK1323434] | 0% | 64% | 18% | 0% | 45% | 29% | 0% | 0% | 2% | 27% | 19% | 22% | 27% | 19% | 0% | 14% | 0% | 77% | 0% | 16%
O=C(Nc1n[nH]c2cc(-c3cccs3)ccc12)C1CC1 [SB-731284] | 0% | 0% | 0% | 0% | 23% | 61% | 0% | 34% | 47% | 0% | 0% | 0% | 0% | 0% | 7% | 0% | 0% | 56% | 0% | 0%
CN(C)CCNS(=O)(=O)c1ccc(-c2ccnc3[nH]ccc23)cc1 [GSK977620] | 0% | 5% | 31% | 0% | 1% | 3% | 0% | 0% | 0% | 0% | 74% | 0% | 0% | 32% | 0% | 7% | 7% | 0% | 0% | 7%
O=C(O)C(F)(F)F.O=c1[nH]ccc2nc(N[C@@H]3CCNC3)nc(Nc3ccc4c(c3)S(=O)(=O)CC4)c12 [GSK2181306] | 20% | 84% | 87% | 10% | 99.3% | 90.3% | 60% | 94.9% | 68% | 0% | 0% | 0% | 0% | 0% | 0% | 94.6% | 98.5% | 98% | 31% | 3%
COc1ccc(C)c(Nc2ccnc(Nc3ccc(-c4cnc[nH]4)cc3)n2)c1.Cl [GW784041] | 36% | 0% | 16% | 0% | 0% | 0% | 3% | 0% | 49% | 7% | 21% | 39% | 34% | 0% | 36% | 0% | 0% | 9% | 44% | 36%
COC(=O)Nc1nc2cc(Oc3ccc(NC(=O)Nc4cccc(SC)c4)cc3)ccc2[nH]1.Cl [GW697999] | 8% | 0% | 23% | 0% | 36% | 0% | 0% | 0% | 0% | 5% | 3% | 25% | 0% | 96.5% | 93.2% | 0% | 0% | 0% | 4% | 10%
CN(c1ccc2c(c1)nc(NCc1ccccc1)n2C)c1ccnc(Nc2ccc(CS(C)(=O)=O)cc2)n1.Cl [GW811603] | 0% | 7% | 69% | 0% | 46% | 0% | 0% | 0% | 4% | 0% | 0% | 30% | 5% | 88% | 82% | 0% | 0% | 24% | 25% | 0%

From article PMC5540273 (PLoS ONE, 2017)
